Test results taken from PubChem BioAssay AID904 (National Center for Advancing Translational Sciences (NCATS), 2007).
Screen size: about 55,000 compounds; about 530 (0.96%) were called active. A call without a number means that no potency is given here. Another 7% or so got no clear call; they are omitted. Calls follow the shape of the dose curve; as a rule, active = well fitted cell-killing curve with a large enough effect; inconclusive = small, poorly fitted or top-dose-only effect; inactive = no such curve, though single readings can be large or run the other way. Many of the other results were omitted from the sample, so actives are more common in it than they were.

Experiment: qHTS Screen for Compounds that Selectively Target Cancer Cells with p53 Mutations: Cytotoxicity of p53 Null Cells at the Nonpermissive Temperature; also: nearly all actives have a fitted effect of over 50% in size
Conditions: H1299 p53-null (neo) cells, 39C, ATPlite viability, 24 h; series mostly up to 46.1 µM
Summary of the method: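 Concentration-response (up to 46 uM) was run for 24 h at the nonpermissive 39C on H1299-p53A138V or H1299-neo cells. ATP content was measured with ATPlite luminescence. AC50 values were Hill-modeled after normalizing between DMSO and 100 uM tamoxifen killing.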
Potency is read from the fitted curve at half-maximal effect.

Q: Which Potency does the source give for Cc1ccc(OCC(=O)OCc2cc(=O)n3nc(C4CC4)sc3n2)cc1 here?
A: inactive

Q: Which Potency does the source give for Cc1ccc(-c2nc(S(=O)(=O)c3ccc(C)cc3)c(N3CCCCCC3)o2)cc1 here?
A: inactive

Q: With COc1cc(-c2cc3n(C)c(C)c(CCC(=O)Nc4ccc(F)cc4)c(=O)n3n2)cc(OC)c1OC as the compound, how does the Potency read?
A: inactive

Q: With Cc1ccc(N(CC(=O)NCC(C)c2ccccc2)S(=O)(=O)N(C)C)cc1 (stereo unspecified) as the compound, how does the Potency read?
A: inactive

Q: Which Potency does the source give for CCOc1ccc(NC(=O)c2cnn(-c3ccccc3)c2-n2cccc2)cc1 here?
A: inactive

Q: With Cc1ccc(NC(=O)c2nc(S(=O)(=O)Cc3cccc(C)c3)ncc2Cl)cc1 as the compound, how does the Potency read?
A: 22.4 µM (active)

Q: Which Potency does the source give for CCCCOc1ccc(Cn2c(=O)oc3ccc(C)cc32)cc1OC here?
A: inactive

Q: For O=C(Cc1cccs1)Nc1nnc(SCc2ccc(F)cc2)s1, which Potency is on record?
A: inactive

Q: Which activity, negative = cell killing does the source give for CNc1ccc(NC(C)=O)cc1[N+](=O)[O-] here?
A: -11.3% [at 1.84 µM] (inactive)

Q: Which Potency does the source give for O=C(ON=C1CCN(S(=O)(=O)c2ccccc2)CC1)c1ccc(Cl)cc1 here?
A: inactive

Q: Which Potency does the source give for O=C(COC(=O)CSc1nnc(-c2ccc(Cl)cc2)o1)Nc1cc(Cl)cc(Cl)c1 here?
A: inactive

Q: Which Potency does the source give for O=[N+]([O-])c1ccc(N2CCN(S(=O)(=O)c3ccccc3)CC2)cc1N1CCc2ccccc2C1 here?
A: inactive

Q: For O=C(CSc1oc(-c2ccc(F)cc2)nc1S(=O)(=O)c1ccc(Br)cc1)NC1CCCCC1, which Potency is on record?
A: inactive

Q: For COc1ccc(Nc2cc(C(=O)NCCCN(C)c3ccccc3)c3ccccc3n2)c(OC)c1, which Potency is on record?
A: inactive

Q: For CC(C)(C)c1ccc(C(=O)NCc2nnc(SCC(=O)N3CCCc4ccccc43)n2-c2ccccc2)cc1, which Potency is on record?
A: inactive

Q: Which Potency does the source give for CCc1nn(CCCC(=O)NCc2ccc(C)cc2)c(=O)c2cc3occc3n12 here?
A: inactive

Q: For COc1ccc2cc(-c3nc(Cl)c4c5c(sc4n3)CC(C)CC5)c(=O)oc2c1 (stereo unspecified), which Potency is on record?
A: inactive

Q: Which activity, negative = cell killing does the source give for COc1ccc(NC(=O)CC2C(=O)OCC3CCCCN32)cc1Cl (stereo unspecified) here?
A: 14% [at 1.84 µM] (inactive)

Q: For CCOC(=O)c1ccc(NC(=O)Cn2cc(S(=O)(=O)Cc3ccccc3F)c3ccccc32)cc1, which Potency is on record?
A: inactive

Q: For c1ccc(-c2noc(-c3cccs3)n2)nc1, which Potency is on record?
A: 14.1 µM (active)

Q: For COc1ccc(-c2nnc(SCc3cccnc3)o2)cc1, which Potency is on record?
A: inactive

Q: Which activity, negative = cell killing does the source give for CC(C)NC(=S)N1CCN(C(c2ccccc2)c2ccccc2)CC1 here?
A: 2.42% [at 1.84 µM] (inactive)

Q: For Cc1ccc2nc(CN3CCN(S(=O)(=O)c4ccc(C)c(C)c4)CC3)oc2c1, which Potency is on record?
A: inactive

Q: Which Potency does the source give for COCCn1c(SCC(=O)c2cc(C)ccc2C)nc2cc(C(=O)NC3CCCC3)ccc2c1=O here?
A: inactive

Q: With Cc1ccc(OCCSc2nc(-c3cccs3)nc3cc(=O)[nH]n23)cc1Cl as the compound, how does the Potency read?
A: inactive

Q: With COc1ccc(OCCn2cc(C(=O)C3CCCCC3)c3ccccc32)cc1 as the compound, how does the Potency read?
A: inactive

Q: For CCOc1ccc(S(=O)(=O)N/N=C(\C)c2ccc(Cl)c(Cl)c2Cl)cc1, which Potency is on record?
A: inactive

Q: With CC1=C(c2ccc(Cl)cc2)S(=O)(=O)N=C1N1CCN(c2cc(C)ccc2C)CC1 as the compound, how does the Potency read?
A: inactive

Q: For CCC(CC)C(=O)N1CCc2cc(OC)c(OC)cc2C1COc1ccc(F)cc1 (stereo unspecified), which Potency is on record?
A: inactive

Q: Which Potency does the source give for CCOc1ccc(NC(=O)CN2CCN(CC(=O)Nc3ccc(OC)cc3)CC2)cc1 here?
A: inactive

Q: With Cc1ccn2c(Nc3ccc4c(c3)OCCO4)c(-c3ccc(C)s3)nc2c1 as the compound, how does the Potency read?
A: 10 µM (active)

Q: With CCCS(=O)(=O)c1ncc(Cl)c(C(=O)Nc2scc(-c3ccccc3)c2C(=O)OCC)n1 as the compound, how does the Potency read?
A: inactive

Q: With CC(=O)c1sc(N2C(=O)c3oc4ccccc4c(=O)c3C2c2ccc(C)cc2)nc1C (stereo unspecified) as the compound, how does the Potency read?
A: inactive

Q: With COc1ccc(-c2nn(CC(=O)Nc3ccccc3F)c3c2cnc2ccc(F)cc23)cc1 as the compound, how does the Potency read?
A: inactive

Q: For CSc1nc(Nc2ccc(F)cc2)cc(-c2ccccc2)n1, which Potency is on record?
A: 15.8 µM (active)

Q: With C=Cc1ccc(Cn2c(C(=O)O)c(CNC3CCCC3)c3ccc(C)cc32)cc1 as the compound, how does the Potency read?
A: inactive

Q: For Cc1ccccc1CNC(=O)C(=O)NCC(c1cccs1)S(=O)(=O)c1cccs1 (stereo unspecified), which Potency is on record?
A: inactive

Q: Which Potency does the source give for CCCCN(CCCNC(=O)c1cc(Nc2ccccc2OC)nc2ccccc12)c1ccccc1 here?
A: inactive

Q: For COc1cc(C(=O)Nc2ccc(-n3c(C)nc4ccccc4c3=O)cc2)cc(OC)c1OC, which Potency is on record?
A: inactive

Q: With Cc1ccc(O)c(NC(=O)CCS(=O)(=O)c2nc(-c3ccc4c(c3)OCO4)cc(C(F)(F)F)n2)c1 as the compound, how does the Potency read?
A: inactive

Q: For CCOC(=O)CSC1=Nc2ccccc2C2=NC(CCC(=O)NCc3ccc(F)cc3)C(=O)N12 (stereo unspecified), which Potency is on record?
A: inactive

Q: For Oc1c(C(c2ccc(F)cc2)N2CCN(Cc3ccccc3)CC2)sc2nc(-c3ccco3)nn12 (stereo unspecified), which Potency is on record?
A: inactive

Q: For Cc1nn(Cc2ccc(Cl)cc2)c(Cl)c1/C=N/NC(=O)CNc1ccccc1F, which Potency is on record?
A: inactive

Q: Which Potency does the source give for COc1ccc(NC(=O)Cn2c(=O)n(CCC(C)C)c(=O)c3cccnc32)cc1Cl here?
A: inactive

Q: Which Potency does the source give for Cc1ccc(NC(=O)C2CCN(S(=O)(=O)c3cc(-c4noc(C)n4)ccc3C)CC2)c(C)c1 here?
A: inactive

Q: For O=C(NC1CCN(C(=S)NCc2ccco2)CC1)c1ccc(F)cc1, which Potency is on record?
A: inactive

Q: For COc1ccccc1OCC(=O)Nc1nnc2n1CCS2, which Potency is on record?
A: inactive

Q: For COc1ccc(CCNC(=O)/C(C#N)=C2\N=C(NC(=O)c3cccs3)c3ccccc32)cc1, which Potency is on record?
A: inactive

Q: Which Potency does the source give for COc1cccc(N2CCN(S(=O)(=O)c3cc(Br)cc4c3N(C(=O)C3CC3)CC4)CC2)c1 here?
A: inactive

Q: With COc1cccc(CNC(=O)C(=O)NCC(c2cccs2)S(=O)(=O)c2ccccc2)c1 (stereo unspecified) as the compound, how does the Potency read?
A: inactive

Q: Which Potency does the source give for Cc1ccc(Cl)cc1NC(=O)CSc1nccn1C here?
A: inactive

Q: For CCc1ccc(CNC(=O)C2CCN(c3nn4cc(-c5ccc(F)cc5)nc4s3)CC2)cc1, which Potency is on record?
A: inactive

Q: Which Potency does the source give for Cc1cccc(NC(=O)Cn2nc(-c3ccc(Cl)cc3)c3ccccc3c2=O)c1 here?
A: inactive

Q: With Cc1ccccc1C(=O)Nc1cc(C)c(O)c(-c2nc3ccccc3o2)c1 as the compound, how does the Potency read?
A: inactive

Q: For COC(=O)c1nc2ccccc2s1, which Potency is on record?
A: inactive

Q: With CCC(C)NC(=O)Cn1c(=O)n(-c2ccc(Cl)cc2)c(=O)c2c3c(sc21)CCCC3 (stereo unspecified) as the compound, how does the Potency read?
A: inactive

Q: For O=C(Nc1c2c(nc3ccccc13)CCCC2)c1ccccc1Br, which Potency is on record?
A: inactive

Q: For Cc1ccc(C)c(Cn2c(CCCNC(=O)C3CCCCC3)nc3ccccc32)c1, which Potency is on record?
A: inactive

Q: With O=C(Cn1c(=O)nc(-c2ccccc2)c2cc(Cl)ccc21)NCc1ccc(Cl)cc1 as the compound, how does the Potency read?
A: inactive

Q: Which activity, negative = cell killing does the source give for COc1cc(OC)c(C(=O)Nc2ccccc2-c2ccccc2)cc1OC here?
A: 18.9% [at 1.84 µM] (inactive)

Q: Which Potency does the source give for CCOC(=O)c1ccc(NC(=O)Cn2c(=O)cc(C)c3c(C)nn(-c4cccc(F)c4)c32)cc1 here?
A: inactive
